Assay results published in PubChem BioAssay (NCATS).
Inconclusive results are not listed. The source made the active and inactive calls. Unless noted, calls come from the whole dose curve; as a rule, active = well fitted curve in the direction sought with a large enough effect; inconclusive = small, poorly fitted or top-dose-only effect, or another doubt; inactive = no such curve, though single readings can be large; an effect the other way counts as inactive or inconclusive.

Target: Ubiquitin carboxyl-terminal hydrolase 2 (Homo sapiens) (UniProt O75604)
Sequence (O75604 whole entry, looked up): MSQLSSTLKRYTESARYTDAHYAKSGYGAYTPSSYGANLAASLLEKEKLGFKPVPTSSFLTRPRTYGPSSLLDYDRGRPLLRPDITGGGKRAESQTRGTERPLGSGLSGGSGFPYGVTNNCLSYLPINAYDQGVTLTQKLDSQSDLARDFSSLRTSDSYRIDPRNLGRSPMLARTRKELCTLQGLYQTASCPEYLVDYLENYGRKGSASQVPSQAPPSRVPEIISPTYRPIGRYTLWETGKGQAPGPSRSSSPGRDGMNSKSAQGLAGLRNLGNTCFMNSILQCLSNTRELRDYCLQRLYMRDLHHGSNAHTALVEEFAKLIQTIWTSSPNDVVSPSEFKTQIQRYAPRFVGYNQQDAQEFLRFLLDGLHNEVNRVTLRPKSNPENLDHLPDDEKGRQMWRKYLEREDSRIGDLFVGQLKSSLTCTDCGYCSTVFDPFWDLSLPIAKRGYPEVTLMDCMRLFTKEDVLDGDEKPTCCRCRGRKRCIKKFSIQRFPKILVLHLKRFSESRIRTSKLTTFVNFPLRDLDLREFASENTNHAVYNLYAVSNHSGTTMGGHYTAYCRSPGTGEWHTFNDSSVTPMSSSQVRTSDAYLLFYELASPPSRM
Experiment: qHTS Validation Assay for Inhibitors of Ubiquitin-specific Protease USP2a Using CHOP2 as the Reporter (AID 463106);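 note: plate controls were DMSO for no effect and full inhibition by NEM for full effect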
Settings: USP2a cleavage of CHOP2 reporter, enzymatic; series mostly up to 38.3 µM; activity, negative = inhibition: at the top concentration
How it was run: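 USP2 core (10nM final) was preincubated with compound for 30min at RT in 20mM Tris-HCl pH 8.0, 2mM CaCl2, 2mM beta-mercaptoethanol, 0.05% CHAPS. Ub-CHOP2 and reporter substrate (25nM each) were added, and fluorescence (Ex 485/Em 531nm) was read after 60min.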

Compound	activity, negative = inhibition
Cc1cc2c(cc1Cl)N(C(=O)Nc1ccc(Oc3cccnc3C)nc1)CC2	-10% (inactive)
CN1C2CC(OC(=O)[C@H](CO)c3ccccc3)CC1C1OC12 (stereo not given in full)	-1.05% (inactive)
C=CC(C)=C[C@@]1(C)SC(=O)C(C)=C1O	-0.0026% (inactive)
CCOC(=O)C1=C(C)NC(C)=C(C(=O)OCC)C1c1c(F)c(F)c(F)c(F)c1F	-21.8% (inactive)
CCOC(=O)N1CCN(/[N+]([O-])=N/Oc2ccc([N+](=O)[O-])cc2[N+](=O)[O-])CC1	3.32% (inactive)
CC(C)CC(NP(=O)(O)O[C@@H]1O[C@@H](C)[C@H](O)[C@@H](O)[C@H]1O)C(=O)NC(Cc1c[nH]c2ccccc12)C(=O)O (stereo not given in full)	0.275% (inactive)
O=[N+]([O-])c1ccc2c(c1)S(=O)(=O)C=C2	3.78% (inactive)
CSc1ccccc1N1CCN(CCCCCC(=O)NC2CCCc3ccccc32)CC1 (stereo not given)	0.125% (inactive)
O=C1/C(=C/c2ccsc2)CC/C1=C\c1cccs1	5% (inactive)
CNc1ncnc2c1ncn2[C@@H]1O[C@H](CO)[C@@H](O)[C@H]1O	0.2% (inactive)
N#C/C(=C\c1ccc(-c2cc(Cl)ccc2Cl)o1)C(=O)Nc1cccc2ncccc12	0.157% (inactive)
CCN(CC)c1ncnc2c1ncn2[C@@H]1O[C@H](COP(=O)(O)OP(=O)(O)C(Br)(Br)P(=O)(O)O)[C@@H](O)[C@H]1O	-1.95% (inactive)

Target: DNA polymerase III PolC-type (Bacillus subtilis (strain 168)) (UniProt P13267)
Sequence (P13267 whole entry, looked up): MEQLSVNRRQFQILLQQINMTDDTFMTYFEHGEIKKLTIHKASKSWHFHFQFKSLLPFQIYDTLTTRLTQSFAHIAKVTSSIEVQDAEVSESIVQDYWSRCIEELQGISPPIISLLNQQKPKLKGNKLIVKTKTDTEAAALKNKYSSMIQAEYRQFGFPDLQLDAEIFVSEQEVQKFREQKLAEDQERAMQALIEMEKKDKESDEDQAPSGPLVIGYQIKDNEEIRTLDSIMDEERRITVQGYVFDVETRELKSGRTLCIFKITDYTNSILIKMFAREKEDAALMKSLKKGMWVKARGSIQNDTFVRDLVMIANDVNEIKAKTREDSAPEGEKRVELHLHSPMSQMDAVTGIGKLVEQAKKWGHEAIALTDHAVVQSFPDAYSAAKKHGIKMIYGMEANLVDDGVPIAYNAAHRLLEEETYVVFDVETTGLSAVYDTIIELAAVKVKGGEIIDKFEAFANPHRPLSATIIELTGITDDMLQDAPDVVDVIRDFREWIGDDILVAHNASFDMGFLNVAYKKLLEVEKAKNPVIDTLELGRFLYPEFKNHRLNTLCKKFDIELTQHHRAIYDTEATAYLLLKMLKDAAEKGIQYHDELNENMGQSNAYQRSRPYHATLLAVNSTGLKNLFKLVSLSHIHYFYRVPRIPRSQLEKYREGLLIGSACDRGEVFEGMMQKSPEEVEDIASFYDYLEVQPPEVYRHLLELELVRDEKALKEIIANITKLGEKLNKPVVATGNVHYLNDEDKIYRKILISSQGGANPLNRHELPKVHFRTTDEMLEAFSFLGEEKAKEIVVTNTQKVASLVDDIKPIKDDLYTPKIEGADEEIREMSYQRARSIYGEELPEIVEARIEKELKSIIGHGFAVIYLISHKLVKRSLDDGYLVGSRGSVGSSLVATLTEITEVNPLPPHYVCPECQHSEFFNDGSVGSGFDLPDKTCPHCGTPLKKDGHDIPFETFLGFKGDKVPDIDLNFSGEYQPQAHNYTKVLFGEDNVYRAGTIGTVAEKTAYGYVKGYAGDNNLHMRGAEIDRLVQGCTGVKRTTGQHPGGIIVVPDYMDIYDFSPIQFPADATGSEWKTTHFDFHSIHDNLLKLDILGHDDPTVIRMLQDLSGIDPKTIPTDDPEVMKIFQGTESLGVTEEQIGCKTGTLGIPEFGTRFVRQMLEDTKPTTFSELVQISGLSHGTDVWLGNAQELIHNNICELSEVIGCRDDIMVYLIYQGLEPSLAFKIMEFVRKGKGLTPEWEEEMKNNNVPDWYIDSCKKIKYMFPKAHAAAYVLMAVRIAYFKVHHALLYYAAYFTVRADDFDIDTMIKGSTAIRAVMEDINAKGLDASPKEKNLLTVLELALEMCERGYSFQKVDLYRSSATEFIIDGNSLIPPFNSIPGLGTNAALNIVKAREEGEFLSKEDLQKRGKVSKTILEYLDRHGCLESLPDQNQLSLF
Experiment: qHTS Validation Assay for the Inhibitors of DNA Replication in Gram-Positive Bacteria (AID 485295);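 note: reconstituted holoenzyme with PolC plus beta clamp SSB and primase; PicoGreen fluorescence of double-stranded DNA made on primed circular M13 template; 0% = DMSO wells and -100% = EDTA-quenched background wells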
Settings: Gram-positive bacterial DNA replication assay; series mostly up to 57.1 µM; activity change, negative = inhibition: at the top concentration
How it was run: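 PicoGreen fluorescence (ex 480–485/em 535–540 nm) reports dsDNA synthesized on ssM13Gori template with dNTPs/NTPs. Enzyme: holoenzyme rebuilt from purified PolC, beta subunit, SSB and primase. Compound preincubated before substrate addition; RT throughout.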

Compound	activity change, negative = inhibition
CCCC1(C)C(C#N)(C#N)C1(C#N)C#N	0.2% (inactive)
COc1ccccc1N1CCN(CCN(C(=O)c2ccc(I)cc2)c2ccccn2)CC1	-9.68% (inactive)
CCCCCCCCc1ccc(-c2ccc(C(=O)O)cc2)cc1	-19% (inactive)
NC[C@H]1O[C@@H](n2cnc3c(N)ncnc32)[C@H](O)[C@@H]1O	-3.92% (inactive)
NS(=O)(=O)C#Cc1ccccc1	1.39% (inactive)
O=C1NC(=O)/C(=C/c2ccc3nccnc3c2)S1	-1.3% (inactive)
CCNC(=O)[C@H]1O[C@@H](n2cnc3c(N)nc(NCCc4ccc(CCC(=O)O)cc4)nc32)[C@H](O)[C@@H]1O	-6.89% (inactive)
CC(C)NC[C@@H](O)c1ccc(O)c(O)c1	-0.522% (inactive)
Cc1ccc(S(=O)(=O)/C=C/C#N)cc1	-1.33% (inactive)
COc1ccc2c(c1)CCC1C2CC[C@@]2(C)C1CC[C@@H]2NCCCCCCN1C(=O)CCC1=O (stereo not given in full)	1.35% (inactive)
CC(N)C(=O)OC(C)(C)Cc1ccc(Cl)cc1 (stereo not given)	2.72% (inactive)
O=P(O)(O)C(Cl)(Cl)P(=O)(O)O	-3.26% (inactive)
Nc1ncnc2c1c(I)cn2[C@@H]1C[C@H](N)[C@@H](O)[C@H]1O	6.42% (inactive)
Cc1cc(NC2CCCCC2)nc(-n2nc(C)cc2C)n1	-0.601% (inactive)
N=c1ccn2c(n1)O[C@H]1[C@H](O)[C@@H](CO)O[C@H]12	3.17% (inactive)
NCC1OC(O[C@H]2[C@H](O)[C@@H](OC3C(O)C(N)CC(N)C3OC3OC(CO)C(O)C(O)C3N)O[C@@H]2CO)C(N)C(O)C1O (stereo not given in full)	0.335% (inactive)
Cc1cc2c(cc1Cl)N(C(=O)Nc1ccc(Oc3cccnc3C)nc1)CC2	-7.37% (inactive)
CN1C2CC(OC(=O)[C@H](CO)c3ccccc3)CC1C1OC12 (stereo not given in full)	10.1% (inactive)
C=CC(C)=C[C@@]1(C)SC(=O)C(C)=C1O	2.98% (inactive)
CCOC(=O)C1=C(C)NC(C)=C(C(=O)OCC)C1c1c(F)c(F)c(F)c(F)c1F	-22.7% (inactive)
CCOC(=O)N1CCN(/[N+]([O-])=N/Oc2ccc([N+](=O)[O-])cc2[N+](=O)[O-])CC1	2.93% (inactive)
CC(C)CC(NP(=O)(O)O[C@@H]1O[C@@H](C)[C@H](O)[C@@H](O)[C@H]1O)C(=O)NC(Cc1c[nH]c2ccccc12)C(=O)O (stereo not given in full)	5.14% (inactive)
O=[N+]([O-])c1ccc2c(c1)S(=O)(=O)C=C2	-6.29% (inactive)
CSc1ccccc1N1CCN(CCCCCC(=O)NC2CCCc3ccccc32)CC1 (stereo not given)	5.17% (inactive)
C=C[C@H]1CN2CC[C@@H]1C[C@@H]2[C@@H](O)c1ccnc2ccc(OC)cc12	3.58% (inactive)
O=C1/C(=C/c2ccsc2)CC/C1=C\c1cccs1	0.598% (inactive)
N#C/C(=C\c1ccc(-c2cc(Cl)ccc2Cl)o1)C(=O)Nc1cccc2ncccc12	-3.15% (inactive)
CCN(CC)c1ncnc2c1ncn2[C@@H]1O[C@H](COP(=O)(O)OP(=O)(O)C(Br)(Br)P(=O)(O)O)[C@@H](O)[C@H]1O	3.67% (inactive)

Target: Tumor susceptibility gene 101 protein (Homo sapiens) (UniProt Q99816)
Sequence (Q99816 whole entry, looked up): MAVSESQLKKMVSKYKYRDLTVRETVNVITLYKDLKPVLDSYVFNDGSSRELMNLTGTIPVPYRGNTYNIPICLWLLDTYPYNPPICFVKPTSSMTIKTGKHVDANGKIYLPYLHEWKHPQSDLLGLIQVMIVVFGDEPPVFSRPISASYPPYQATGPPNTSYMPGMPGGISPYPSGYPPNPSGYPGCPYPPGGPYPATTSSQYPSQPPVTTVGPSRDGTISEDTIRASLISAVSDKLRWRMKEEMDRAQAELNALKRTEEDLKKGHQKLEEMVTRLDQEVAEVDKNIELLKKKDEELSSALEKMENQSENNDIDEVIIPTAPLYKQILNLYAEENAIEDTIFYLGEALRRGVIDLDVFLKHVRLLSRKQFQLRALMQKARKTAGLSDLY
Experiment: qHTS Validation Assay for Iinhibitors of HIV-1 Budding by Blocking the Interaction of PTAP/TSG101 (AID 485342; calls by dose curve; note: 0% is about no effect)
Settings: TSG101-PTAP binding, fluorescence polarization, 4-point titration; series mostly up to 115 µM; fluorescence change: at the top concentration
How it was run: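 FP read-out: FITC-PTAP peptide, 50 nM final, binding Tsg101 binding domain, 10 uM final; 20 min r.t.; 10 mM HEPES pH 7.5, 0.15 M NaCl, 0.01% Tween 20, 3 mM EDTA, 0.1 mM TCEP.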

Compound	fluorescence change
CN(C)CCCO[C@@H]1[C@H]2OC(C)(C)O[C@H]2O[C@@H]1[C@H](O)CO	0.0656% (inactive)
CCCC1(C)C(C#N)(C#N)C1(C#N)C#N	5.8% (inactive)
COc1ccccc1N1CCN(CCN(C(=O)c2ccc(I)cc2)c2ccccn2)CC1	-9.37% (inactive)
CCCCCCCCc1ccc(-c2ccc(C(=O)O)cc2)cc1	-7.66% (inactive)
O=C(CCCCCN1CCN(c2ccccc2-c2ccccc2)CC1)NC1CCCc2ccccc21 (stereo not given)	-12.9% (inactive)
NC[C@H]1O[C@@H](n2cnc3c(N)ncnc32)[C@H](O)[C@@H]1O	2.62% (inactive)
NS(=O)(=O)C#Cc1ccccc1	2.14% (inactive)
O=C1NC(=O)/C(=C/c2ccc3nccnc3c2)S1	-8.26% (inactive)
CCNC(=O)[C@H]1O[C@@H](n2cnc3c(N)nc(NCCc4ccc(CCC(=O)O)cc4)nc32)[C@H](O)[C@@H]1O	-6.21% (inactive)
CC(C)NC[C@@H](O)c1ccc(O)c(O)c1	2.13% (inactive)
Cc1ccc(S(=O)(=O)/C=C/C#N)cc1	3.86% (inactive)
COc1ccc2c(c1)CCC1C2CC[C@@]2(C)C1CC[C@@H]2NCCCCCCN1C(=O)CCC1=O (stereo not given in full)	1.64% (inactive)
CC(N)C(=O)OC(C)(C)Cc1ccc(Cl)cc1 (stereo not given)	3.48% (inactive)
Cn1ncc(S(=O)(=O)Cc2ccccc2)c(Br)c1=O	-6.26% (inactive)
CC(=O)/C=C1\C(=O)N(C)c2ccccc21	0.988% (inactive)
OC[C@H]1O[C@@H](n2cnc3c(NC4CCCC4)ncnc32)[C@H](O)[C@@H]1O	1.84% (inactive)
O=P(O)(O)C(Cl)(Cl)P(=O)(O)O	2.94% (inactive)
CC[C@@H](C)[C@H]1O[C@]2(CC[C@H]1C)C[C@@H]1C[C@@H](CC=C(C)[C@@H](O[C@H]3C[C@H](OC)[C@@H](O[C@H]4C[C@H](OC)[C@@H](O)[C@H](C)O4)[C@H](C)O3)[C@@H](C)C=CC=C3CO[C@@H]4[C@H](O)C(C)=C[C@@H](C(=O)O1)[C@]34O)O2	-16.5% (inactive)

Compound	fluorescence change
Nc1ncnc2c1c(I)cn2[C@@H]1C[C@H](N)[C@@H](O)[C@H]1O	-0.689% (inactive)
Cc1cc(NC2CCCCC2)nc(-n2nc(C)cc2C)n1	-10.8% (inactive)
N=c1ccn2c(n1)O[C@H]1[C@H](O)[C@@H](CO)O[C@H]12	-1.84% (inactive)
NCC1OC(O[C@H]2[C@H](O)[C@@H](OC3C(O)C(N)CC(N)C3OC3OC(CO)C(O)C(O)C3N)O[C@@H]2CO)C(N)C(O)C1O (stereo not given in full)	-3.15% (inactive)
Cc1cc2c(cc1Cl)N(C(=O)Nc1ccc(Oc3cccnc3C)nc1)CC2	-16% (inactive)
CN1C2CC(OC(=O)[C@H](CO)c3ccccc3)CC1C1OC12 (stereo not given in full)	1.97% (inactive)
C=CC(C)=C[C@@]1(C)SC(=O)C(C)=C1O	6.94% (inactive)
CCOC(=O)C1=C(C)NC(C)=C(C(=O)OCC)C1c1c(F)c(F)c(F)c(F)c1F	-24.7% (inactive)
CCOC(=O)N1CCN(/[N+]([O-])=N/Oc2ccc([N+](=O)[O-])cc2[N+](=O)[O-])CC1	0.289% (inactive)
CC(C)CC(NP(=O)(O)O[C@@H]1O[C@@H](C)[C@H](O)[C@@H](O)[C@H]1O)C(=O)NC(Cc1c[nH]c2ccccc12)C(=O)O (stereo not given in full)	0.51% (inactive)
O=[N+]([O-])c1ccc2c(c1)S(=O)(=O)C=C2	6.67% (inactive)
CSc1ccccc1N1CCN(CCCCCC(=O)NC2CCCc3ccccc32)CC1 (stereo not given)	-11.2% (inactive)
C=C[C@H]1CN2CC[C@@H]1C[C@@H]2[C@@H](O)c1ccnc2ccc(OC)cc12	3.38% (inactive)
O=C1/C(=C/c2ccsc2)CC/C1=C\c1cccs1	-2.66% (inactive)
CNc1ncnc2c1ncn2[C@@H]1O[C@H](CO)[C@@H](O)[C@H]1O	2.42% (inactive)
N#C/C(=C\c1ccc(-c2cc(Cl)ccc2Cl)o1)C(=O)Nc1cccc2ncccc12	0.901% (inactive)
CCN(CC)c1ncnc2c1ncn2[C@@H]1O[C@H](COP(=O)(O)OP(=O)(O)C(Br)(Br)P(=O)(O)O)[C@@H](O)[C@H]1O	-1.19% (inactive)
